Assay results: PubChem BioAssay (NCI)
The panel holds about 79,000 compounds, 15% with a hit somewhere; the sample as a whole holds those more often. Active and inactive are the calls of the source. Rule as the data show it: active = growth inhibition above about 70%; inactive = the rest.

How the values were obtained:
[1] = NCI Yeast Anticancer Drug Screen. Data for the rad52 strain (AID 147);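 also: 0% = growth of vehicle-treated control cultures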; conditions: S. cerevisiae rad52 mutant growth inhibition, stronger effect = higher value
Method in brief: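 Here a repair-compromised yeast strain receives each compound; its growth is then quantified and normalised to vehicle-only controls.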

[2] = NCI Yeast Anticancer Drug Screen. Data for the rad50EPP+ strain (AID 151);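 also: 0% = growth of vehicle-treated control cultures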; conditions: S. cerevisiae rad50 mutant strain, stronger effect = higher value
Method in brief: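 Read-out is yeast growth inhibition relative to vehicle; cells used were the rad50EPP+ strain.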

[3] = NCI Yeast Anticancer Drug Screen. Data for the mgt1 strain (AID 153); conditions: S. cerevisiae mgt1 mutant growth inhibition, stronger effect = higher value
Method in brief: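 Measured: inhibition of mgt1 yeast growth by compound, normalized to vehicle-treated cultures.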

[4] = NCI Yeast Anticancer Drug Screen. Data for the rad50 strain (AID 155);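 also: 0% = growth of vehicle-only cultures of the same strain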; conditions: S. cerevisiae rad50 strain growth inhibition, stronger effect = higher value
Method in brief: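 Cells are treated with compound, grown, and their growth is then scored against vehicle-only cultures of the same repair-deficient yeast strain.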

[5] = NCI Yeast Anticancer Drug Screen. Data for the mec2-1 strain (AID 157); conditions: S. cerevisiae mec2-1 strain, stronger effect = higher value
Method in brief: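 Using mec2-1 yeast: add compound, measure growth, express inhibition versus vehicle-treated cultures.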

[6] = NCI Yeast Anticancer Drug Screen. Data for the rad14 strain (AID 159);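 also: 0% = growth of vehicle-treated control cultures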; conditions: S. cerevisiae rad14 strain growth inhibition, stronger effect = higher value
Method in brief: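 Readout: yeast growth inhibition, referenced to vehicle-only cultures. Strain bears a defined alteration in DNA damage repair.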

[7] = NCI Yeast Anticancer Drug Screen. Data for the sgs1 mgt1 strain (AID 161);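 also: 0% = growth of cultures given vehicle only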; conditions: S. cerevisiae sgs1 mgt1 strain, stronger effect = higher value
Method in brief: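 Compounds are added to genetically altered yeast, and growth is compared with cultures given vehicle alone to give percent inhibition.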

[8] = NCI Yeast Anticancer Drug Screen. Data for the CLN2oe strain (AID 163);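 also: 0% = growth of vehicle-only control cultures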; conditions: S. cerevisiae CLN2oe strain, stronger effect = higher value
Method in brief: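 Whole-cell yeast growth assay. A strain engineered for altered cell-cycle control received compound, and inhibition relative to vehicle-treated cultures was recorded.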

[9] = NCI Yeast Anticancer Drug Screen. Data for the cln2 rad14 strain (AID 165);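 also: 0% = growth equal to vehicle treated cultures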; conditions: S. cerevisiae cln2 rad14 strain, stronger effect = higher value
Method in brief: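 Yeast strain cln2 rad14, bearing defects in cell cycle control and DNA repair, serves as the test system; values reflect growth inhibition compared with vehicle.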

[10] = NCI Yeast Anticancer Drug Screen. Data for the bub3 strain (AID 167); conditions: S. cerevisiae bub3 mutant strain, stronger effect = higher value
Method in brief: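 Part of a panel of yeast mutants defective in DNA damage repair or cell cycle regulation. Each strain is grown with compound, and inhibition is calculated relative to solvent-treated cultures.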

[11] = NCI Yeast Anticancer Drug Screen. Data for the wt2 strain (AID 169);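 also: 0% = growth of vehicle-treated yeast cultures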; conditions: S. cerevisiae wt2 strain growth inhibition, stronger effect = higher value
Method in brief: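 Treated yeast vs. vehicle-treated yeast: growth inhibition determined.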

[12] = NCI Yeast Anticancer Drug Screen. Data for the sgs1 strain (AID 173);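 also: 0% = growth of vehicle-only control cultures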; conditions: S. cerevisiae sgs1 mutant, stronger effect = higher value
Method in brief: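 A genetically defined yeast mutant is incubated with the test compound, and its growth is compared to that of the same strain given vehicle.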

[13] = NCI Yeast Anticancer Drug Screen. Data for the mlh1 rad18 strain (AID 175); conditions: S. cerevisiae mlh1 rad18 strain growth inhibition, stronger effect = higher value
Method in brief: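 Steps: expose repair-defective yeast to compound; measure growth; express inhibition against vehicle-treated controls.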

[14] = NCI Yeast Anticancer Drug Screen. Data for the rad18 strain (AID 177); conditions: S. cerevisiae rad18 mutant growth inhibition, stronger effect = higher value
Method in brief: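 Measured value is growth inhibition of a yeast strain bearing a DNA repair alteration, referenced to vehicle-treated cells.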

[15] = NCI Yeast Anticancer Drug Screen. Data for the mlh1 strain (AID 171);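 also: 0% = growth of vehicle-treated control cultures of the same strain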; conditions: S. cerevisiae mlh1 strain growth inhibition, stronger effect = higher value
Method in brief: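 A yeast strain with a defined genetic lesion serves as the test organism. Cultures receive compound or vehicle, and growth is measured.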

[16] = at 5.0 µM (retest, dose inferred, filed as 0.5)
[17] = at 50.0 µM (retest, dose inferred, filed as 5.0)

Measured: growth inhibition

Cc1ccc(S/C(=C\C(=O)O)c2ccccc2)cc1
active: [13]; [17] 72%
inactive: [1]; at 1.2 µM 2% | [1]; at 3.7 µM 7% | [1]; at 11.0 µM 12% | [1]; at 33.0 µM 28% | [1]; at 100.0 µM 46% | [2]; at 1.2 µM -6% | [2]; at 3.7 µM 2% | [2]; at 11.0 µM 15% | [2]; at 33.0 µM 25% | [2]; at 100.0 µM 52% | [3]; at 1.2 µM -4% | [3]; at 3.7 µM -5% | [3]; at 11.0 µM -3% | [3]; at 33.0 µM 4% | [3]; at 100.0 µM 32% | [4]; at 1.2 µM 2% | [4]; at 3.7 µM 4% | [4]; [16] -16% | [4]; at 11.0 µM 13% | [4]; at 33.0 µM 30% | [4]; [17] 47% | [4]; at 50.0 µM 41.9% | [4]; at 100.0 µM 52% | [5]; at 1.2 µM -6% | [5]; at 3.7 µM -3% | [5]; [16] -15% | [5]; at 11.0 µM -4% | [5]; at 33.0 µM 8% | [5]; [17] -1% | [5]; at 50.0 µM 28.9% | [5]; at 100.0 µM 25% | [6]; at 1.2 µM -1% | [6]; at 3.7 µM 3% | [6]; at 11.0 µM 7% | [6]; at 33.0 µM 17% | [6]; at 100.0 µM 34% | [7]; [16] -12% | [7]; [17] 52% | [7]; at 50.0 µM 64.8% | [8]; at 1.2 µM 1% | [8]; at 3.7 µM -2% | [8]; at 11.0 µM 5% | [8]; at 33.0 µM 16% | [8]; at 100.0 µM 35% | [9]; [16] -6% | [9]; [17] 29% | [9]; at 50.0 µM 47.5% | [10]; at 1.2 µM -4% | [10]; at 3.7 µM -4% | [10]; [16] -2% | [10]; at 11.0 µM -4% | [10]; at 33.0 µM 6% | [10]; [17] 66% | [10]; at 50.0 µM 39.5% | [10]; at 100.0 µM 19% | [11]; at 1.2 µM -10% | [11]; at 3.7 µM -11% | [11]; at 11.0 µM -7% | [11]; at 33.0 µM -3% | [11]; at 100.0 µM 11% | [12]; at 1.2 µM 4% | [12]; at 3.7 µM -4% | [12]; at 11.0 µM 12% | [12]; at 33.0 µM 25% | [12]; at 100.0 µM 50% | [13]; [16] -29% | [13]; at 50.0 µM 38% | [14]; at 1.2 µM -4% | [14]; at 3.7 µM 4% | [14]; at 11.0 µM 7% | [14]; at 33.0 µM 20% | [14]; at 100.0 µM 50%

COc1cc(CSc2ccc(O)cc2)cc(O)c1O
inactive: [1]; at 1.2 µM 2% | [1]; at 3.7 µM 3% | [1]; at 11.0 µM 5% | [1]; at 33.0 µM 7% | [1]; at 100.0 µM 8% | [3]; at 1.2 µM 1% | [3]; at 3.7 µM -3% | [3]; at 11.0 µM 1% | [3]; at 33.0 µM 0% | [3]; at 100.0 µM 2% | [4]; at 1.2 µM 3% | [4]; at 3.7 µM 6% | [4]; [16] 5% | [4]; at 11.0 µM -2% | [4]; at 33.0 µM 6% | [4]; [17] 42% | [4]; at 50.0 µM 60.8% | [4]; at 100.0 µM 6% | [5]; at 1.2 µM 4% | [5]; at 3.7 µM -1% | [5]; [16] -14% | [5]; at 11.0 µM -1% | [5]; at 33.0 µM -4% | [5]; [17] -6% | [5]; at 50.0 µM 54.1% | [5]; at 100.0 µM 0% | [6]; at 1.2 µM 1% | [6]; at 3.7 µM 2% | [6]; at 11.0 µM 5% | [6]; at 33.0 µM 0% | [6]; at 100.0 µM 1% | [7]; [16] -3% | [7]; [17] 30% | [8]; at 1.2 µM 6% | [8]; at 3.7 µM 8% | [8]; at 11.0 µM 10% | [8]; at 33.0 µM 12% | [8]; at 100.0 µM 17% | [9]; [16] 18% | [9]; [17] 14% | [9]; at 50.0 µM 36% | [10]; at 1.2 µM 6% | [10]; at 3.7 µM 10% | [10]; [16] -7% | [10]; at 11.0 µM 11% | [10]; at 33.0 µM 9% | [10]; [17] 14% | [10]; at 50.0 µM 61.2% | [10]; at 100.0 µM 6% | [11]; at 1.2 µM 1% | [11]; at 3.7 µM 1% | [11]; at 11.0 µM 0% | [11]; at 33.0 µM -1% | [11]; at 100.0 µM 1% | [15]; at 1.2 µM 4% | [15]; at 3.7 µM 0% | [15]; at 11.0 µM 3% | [15]; at 33.0 µM 2% | [15]; at 100.0 µM 3%
active: [7]; at 50.0 µM 74.7%
